In the supplement of paper PMC10849652:
Targets with a hit are over-represented here; the source holds about 8,800 in all. About 0.5% of all pairs of compound and target were hits.

Legend:
Assay in all cases: log2 fold change, soluble protein after heating vs DMSO (PISA); higher = thermal stabilisation; K562 lysate, 10 uM; active = over 0.2 and 3.5 SD of the protein, either way, in both replicates (recomputed)
vemurafenib = compound: CCCS(=O)(=O)Nc1ccc(F)c(C(=O)c2c[nH]c3ncc(-c4ccc(Cl)cc4)cc23)c1F [vemurafenib]
Summary of the method: (§1)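 Dounce homogenisation of K562 pellets in PBS pH 7.4 with 1 mM MgCl2 produced a crude extract, used at 1 mg/mL protein. Exposure to 10 μM compound lasted 30 min, and aliquots were then heated for 3 min across 48°C-58°C, pooled and brought to 0.5% NP-40 at 4°C. The supernatant after 21,000xg for 90 min was quantified by TMTpro 16plex LC-MS/MS with channel sums equalised. Duplicate values are given as log-two fold change in thermal stability relative to solvent controls.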

[1] = compound: CCCS(=O)(=O)Nc1ccc(F)c(C(=O)c2c[nH]c3ncc(Cl)cc23)c1F
Summary of the method: as §1

barasertib = compound: CCN(CCCOc1ccc2c(Nc3cc(CC(=O)Nc4cccc(F)c4)[nH]n3)ncnc2c1)CCOP(=O)(O)O [barasertib]
Summary of the method: as §1

[2] = compound: CC[C@@H]1C(=O)N(C)c2cnc(Nc3ccc(C(=O)NC4CCN(C)CC4)cc3OC)nc2N1C1CCCC1
Summary of the method: as §1

volasertib = compound: CC[C@@H]1C(=O)N(C)c2cnc(Nc3ccc(C(=O)N[C@H]4CC[C@H](N5CCN(CC6CC6)CC5)CC4)cc3OC)nc2N1C(C)C [volasertib]
Summary of the method: as §1

[3] = compound: CCn1c(C(=O)N(C2CC2)C2CC2)cc2c3c(ncn3C)c(Nc3cc(C)n(C)n3)nc21
Summary of the method: as §1

[4] = compound: CCn1cc(-c2ccnc3[nH]c(-c4cccc(CN(C)C)c4)cc23)c(-c2ccc(NC(=O)N(C)C)cc2)n1
Summary of the method: as §1

[5] = compound: CN1CCC(CNc2ccc3ncc(-c4cccc(OC(F)(F)F)c4)n3n2)CC1
Summary of the method: as §1

saracatinib = compound: CN1CCN(CCOc2cc(OC3CCOCC3)c3c(Nc4c(Cl)ccc5c4OCO5)ncnc3c2)CC1 [saracatinib]
Summary of the method: as §1

sotrastaurin = compound: CN1CCN(c2nc(C3=C(c4c[nH]c5ccccc45)C(=O)NC3=O)c3ccccc3n2)CC1 [sotrastaurin]
Summary of the method: as §1

alvocidib = compound: CN1CC[C@H](c2c(O)cc(O)c3c(=O)cc(-c4ccccc4Cl)oc23)[C@H](O)C1 [alvocidib]
Summary of the method: as §1

Tubastatin A = compound: CN1CCc2c(c3ccccc3n2Cc2ccc(C(=O)NO)cc2)C1 [Tubastatin A]
Summary of the method: as §1

[6] = compound: CNC(=O)C1=CC=CC=C1NC2=NC(=NC=C2Cl)NC3=C(C=C(C=C3)N4CCOCC4)OC
Summary of the method: as §1

defactinib = compound: CNC(=O)c1ccc(Nc2ncc(C(F)(F)F)c(NCc3nccnc3N(C)S(C)(=O)=O)n2)cc1 [defactinib]
Summary of the method: as §1

[7] = compound: CNc1nc(-c2ccc3c(N)n[nH]c3c2)cc(N2C[C@@H](C(=O)NC3CCCCC3)CC[C@H]2C)n1
Summary of the method: as §1

encorafenib = compound: COC(=O)N[C@@H](C)CNc1nccc(-c2cn(C(C)C)nc2-c2cc(Cl)cc(NS(C)(=O)=O)c2F)n1 [encorafenib]
Summary of the method: as §1

[8] = compound: COC(=O)[C@H](CCSC)NC(=O)C1=C(C=C(C=C1)NC[C@H](CS)N)C2=CC=CC=C2
Summary of the method: as §1

alisertib = compound: COc1cc(Nc2ncc3c(n2)-c2ccc(Cl)cc2C(c2c(F)cccc2OC)=NC3)ccc1C(=O)O [alisertib]
Summary of the method: as §1

[9] = compound: COc1cc2nc(-c3cc(F)ccc3O)nc(N[C@@H]3CNC[C@H]3C(C)(C)O)c2cc1OC
Summary of the method: as §1

gefitinib = compound: COc1cc2ncnc(Nc3ccc(F)c(Cl)c3)c2cc1OCCCN1CCOCC1 [gefitinib]
Summary of the method: as §1

Measured: log2 fold change

TELO2 (UniProt Q9Y4R8)
inactive: vemurafenib 0.063 | [1] 0 | barasertib 0.088 | [2] -0.073 | volasertib -0.071 | [3] 0.048 | [4] -0.017 | [5] -0.043 | saracatinib 0 | sotrastaurin 0.037 | alvocidib -0.01 | Tubastatin A -0.164 | [6] 0.035 | defactinib -0.008 | [7] -0.036 | encorafenib 0.003 | [8] 0.139 | alisertib 0.008 | [9] -0.009 | gefitinib 0.011

THOC5 (UniProt Q13769)
inactive: vemurafenib 0.005 | [1] 0.013 | barasertib -0.023 | [2] -0.031 | volasertib -0.008 | [3] 0.008 | [4] 0.02 | [5] -0.008 | saracatinib 0.024 | sotrastaurin 0.013 | alvocidib -0.027 | Tubastatin A -0.025 | [6] -0.021 | defactinib -0.008 | [7] -0.016 | encorafenib 0.005 | [8] 0.062 | alisertib 0.059 | [9] 0.006 | gefitinib -0.018

TRIM44 (UniProt Q96DX7)
inactive: vemurafenib -0.085 | [1] 0.095 | barasertib 0.066 | [2] -0.075 | volasertib -0.014 | [3] 0.003 | [4] 0.146 | [5] -0.031 | saracatinib 0.023 | sotrastaurin 0.044 | alvocidib 0 | Tubastatin A -0.013 | [6] 0.057 | defactinib -0.045 | [7] 0.04 | encorafenib -0.047 | [8] -0.034 | alisertib 0.041 | [9] -0.121 | gefitinib 0.088

UFSP2 (UniProt Q9NUQ7)
Chain of UniProt Q9NUQ7 (Q9NUQ7 whole entry, looked up): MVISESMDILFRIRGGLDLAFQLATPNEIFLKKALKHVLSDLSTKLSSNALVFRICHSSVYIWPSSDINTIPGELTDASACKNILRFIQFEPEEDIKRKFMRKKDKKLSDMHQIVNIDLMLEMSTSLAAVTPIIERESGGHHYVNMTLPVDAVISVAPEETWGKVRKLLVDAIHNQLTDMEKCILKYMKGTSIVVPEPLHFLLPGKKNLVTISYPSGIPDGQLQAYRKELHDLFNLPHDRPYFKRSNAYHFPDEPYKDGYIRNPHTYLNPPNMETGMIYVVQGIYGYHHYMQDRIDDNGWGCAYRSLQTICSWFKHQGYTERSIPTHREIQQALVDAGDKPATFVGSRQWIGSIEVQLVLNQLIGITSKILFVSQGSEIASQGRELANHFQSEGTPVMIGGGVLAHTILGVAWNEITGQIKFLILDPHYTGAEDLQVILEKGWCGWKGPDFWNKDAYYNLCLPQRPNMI
inactive: vemurafenib 0.074 | [1] -0.018 | barasertib -0.019 | [2] 0.072 | volasertib -0.071 | [3] 0.016 | [4] -0.011 | [5] 0.002 | saracatinib 0.036 | sotrastaurin 0.018 | alvocidib 0.034 | Tubastatin A 0.024 | [6] -0.045 | defactinib 0.022 | [7] -0.036 | encorafenib 0.031 | [8] 0.055 | alisertib 0.019 | [9] 0.035 | gefitinib -0.031

UBE3C (UniProt Q15386)
Chain of UniProt Q15386 (Q15386 whole entry, looked up): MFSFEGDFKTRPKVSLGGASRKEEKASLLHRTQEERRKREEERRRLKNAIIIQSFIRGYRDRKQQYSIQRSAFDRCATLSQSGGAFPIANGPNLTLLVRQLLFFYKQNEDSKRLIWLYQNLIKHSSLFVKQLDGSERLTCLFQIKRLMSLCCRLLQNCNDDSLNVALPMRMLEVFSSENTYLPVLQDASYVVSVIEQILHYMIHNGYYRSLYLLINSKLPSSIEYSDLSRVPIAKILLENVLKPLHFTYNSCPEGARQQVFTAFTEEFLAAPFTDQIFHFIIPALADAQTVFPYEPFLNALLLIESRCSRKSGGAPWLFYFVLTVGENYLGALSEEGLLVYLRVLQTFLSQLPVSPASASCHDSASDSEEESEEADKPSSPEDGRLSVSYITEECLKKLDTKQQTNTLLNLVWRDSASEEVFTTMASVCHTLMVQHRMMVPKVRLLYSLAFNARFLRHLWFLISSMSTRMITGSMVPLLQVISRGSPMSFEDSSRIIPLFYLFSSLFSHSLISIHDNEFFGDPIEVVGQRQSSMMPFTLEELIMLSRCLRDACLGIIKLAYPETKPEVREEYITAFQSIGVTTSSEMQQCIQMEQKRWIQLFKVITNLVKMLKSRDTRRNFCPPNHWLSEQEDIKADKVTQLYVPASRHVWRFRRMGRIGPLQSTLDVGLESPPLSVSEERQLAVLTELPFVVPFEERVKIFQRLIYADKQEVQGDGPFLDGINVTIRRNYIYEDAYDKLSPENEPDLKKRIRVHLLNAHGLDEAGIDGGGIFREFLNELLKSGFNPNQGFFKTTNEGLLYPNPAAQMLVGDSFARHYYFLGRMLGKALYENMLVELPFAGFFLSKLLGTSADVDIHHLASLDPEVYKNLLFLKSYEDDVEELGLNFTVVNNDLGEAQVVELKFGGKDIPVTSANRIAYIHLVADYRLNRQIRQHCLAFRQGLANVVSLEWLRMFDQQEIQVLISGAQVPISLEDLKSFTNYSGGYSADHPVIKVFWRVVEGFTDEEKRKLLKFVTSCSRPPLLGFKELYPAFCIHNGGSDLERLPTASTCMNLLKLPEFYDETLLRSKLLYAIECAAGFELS
inactive: vemurafenib -0.001 | [1] 0.006 | barasertib 0.016 | [2] -0.021 | volasertib -0.073 | [3] 0.086 | [4] -0.075 | [5] 0.002 | saracatinib 0.04 | sotrastaurin 0.03 | alvocidib 0 | Tubastatin A -0.084 | [6] 0.023 | defactinib 0.033 | [7] 0.024 | encorafenib 0.076 | [8] -0.145 | alisertib 0.022 | [9] 0 | gefitinib -0.026

TMPO (UniProt P42167)
inactive: vemurafenib 0.063 | [1] 0.008 | barasertib 0.003 | [2] -0.01 | volasertib 0.013 | [3] 0.022 | [4] 0.033 | [5] -0.033 | saracatinib 0.014 | sotrastaurin -0.014 | alvocidib -0.007 | Tubastatin A 0.018 | [6] -0.034 | defactinib -0.015 | [7] 0.029 | encorafenib 0.035 | [8] -0.163 | alisertib -0.026 | [9] -0.025 | gefitinib 0.027

TCAF2 (UniProt A6NFQ2)
Chain of UniProt A6NFQ2 (A6NFQ2 whole entry, looked up): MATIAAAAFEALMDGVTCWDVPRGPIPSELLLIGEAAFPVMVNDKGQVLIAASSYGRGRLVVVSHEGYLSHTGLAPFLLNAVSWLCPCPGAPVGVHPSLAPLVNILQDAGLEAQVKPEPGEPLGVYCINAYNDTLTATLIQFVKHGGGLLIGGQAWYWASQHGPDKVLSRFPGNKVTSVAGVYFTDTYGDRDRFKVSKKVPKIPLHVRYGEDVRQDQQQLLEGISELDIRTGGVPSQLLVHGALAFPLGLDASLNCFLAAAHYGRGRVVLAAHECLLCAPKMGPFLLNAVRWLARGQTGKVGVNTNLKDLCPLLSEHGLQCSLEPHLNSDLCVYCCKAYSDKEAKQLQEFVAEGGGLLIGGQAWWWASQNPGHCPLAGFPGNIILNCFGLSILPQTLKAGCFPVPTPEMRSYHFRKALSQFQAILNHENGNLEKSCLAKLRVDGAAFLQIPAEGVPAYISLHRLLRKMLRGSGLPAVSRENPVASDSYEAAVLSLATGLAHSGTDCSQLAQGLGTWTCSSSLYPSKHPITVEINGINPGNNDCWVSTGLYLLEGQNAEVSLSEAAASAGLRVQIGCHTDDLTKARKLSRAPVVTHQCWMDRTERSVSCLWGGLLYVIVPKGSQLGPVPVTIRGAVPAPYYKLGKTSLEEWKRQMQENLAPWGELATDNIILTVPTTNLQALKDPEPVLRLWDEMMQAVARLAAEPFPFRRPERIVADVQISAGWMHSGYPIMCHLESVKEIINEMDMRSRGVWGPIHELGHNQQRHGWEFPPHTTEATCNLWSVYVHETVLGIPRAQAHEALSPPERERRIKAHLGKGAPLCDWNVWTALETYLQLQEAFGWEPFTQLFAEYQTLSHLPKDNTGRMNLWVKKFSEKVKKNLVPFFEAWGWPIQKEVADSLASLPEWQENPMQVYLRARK
inactive: vemurafenib 0.052 | [1] 0.041 | barasertib -0.048 | [2] -0.027 | volasertib -0.049 | [3] 0.045 | [4] 0.003 | [5] -0.05 | saracatinib 0.004 | sotrastaurin -0.017 | alvocidib -0.016 | Tubastatin A -0.183 | [6] -0.026 | defactinib 0.067 | [7] -0.026 | encorafenib 0.006 | [8] 0.044 | alisertib 0.03 | [9] -0.067 | gefitinib -0.042

TTMP isoform 3 (UniProt Q5BVD1)
inactive: vemurafenib 0.227 | [1] 0.029 | barasertib -0.025 | [2] 0.122 | volasertib 0.031 | [3] -0.182 | [5] 0.316 | saracatinib 0.012 | sotrastaurin -0.029 | alvocidib -0.347 | Tubastatin A 0.24 | [6] -0.105 | defactinib -0.088 | [7] 0.36 | encorafenib -0.06 | [8] 0.06 | alisertib 0.119 | [9] 0.129 | gefitinib 0.02
active: [4] -0.88

TOX4 (UniProt O94842)
Chain of UniProt O94842 (O94842 whole entry, looked up): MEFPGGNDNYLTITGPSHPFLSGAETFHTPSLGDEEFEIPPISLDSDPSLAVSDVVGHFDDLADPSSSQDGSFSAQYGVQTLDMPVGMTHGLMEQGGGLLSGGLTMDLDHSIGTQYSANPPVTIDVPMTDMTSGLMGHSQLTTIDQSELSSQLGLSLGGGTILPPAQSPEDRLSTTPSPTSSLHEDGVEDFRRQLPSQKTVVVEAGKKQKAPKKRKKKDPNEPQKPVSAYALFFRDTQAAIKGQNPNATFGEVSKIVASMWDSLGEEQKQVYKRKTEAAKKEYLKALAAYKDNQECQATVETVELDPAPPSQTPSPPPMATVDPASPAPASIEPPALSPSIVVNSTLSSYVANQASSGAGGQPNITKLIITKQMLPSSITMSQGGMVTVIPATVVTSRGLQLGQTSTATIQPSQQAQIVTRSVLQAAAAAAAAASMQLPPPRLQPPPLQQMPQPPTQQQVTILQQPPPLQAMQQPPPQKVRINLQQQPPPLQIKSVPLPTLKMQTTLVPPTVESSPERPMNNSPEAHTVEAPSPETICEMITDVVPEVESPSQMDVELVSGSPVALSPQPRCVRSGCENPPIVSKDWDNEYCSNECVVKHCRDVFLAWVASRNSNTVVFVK
inactive: vemurafenib -0.019 | [1] 0.005 | barasertib 0.017 | [2] 0.06 | volasertib -0.027 | [3] -0.018 | [4] -0.235 | [5] 0.147 | saracatinib 0.041 | sotrastaurin 0.005 | alvocidib -0.16 | Tubastatin A -0.006 | [6] 0.027 | defactinib 0.025 | [7] -0.022 | encorafenib -0.011 | [8] -0.082 | alisertib 0.028 | [9] -0.013 | gefitinib -0.016

TFCP2 (UniProt Q12800)
Chain of UniProt Q12800 (Q12800 whole entry, looked up): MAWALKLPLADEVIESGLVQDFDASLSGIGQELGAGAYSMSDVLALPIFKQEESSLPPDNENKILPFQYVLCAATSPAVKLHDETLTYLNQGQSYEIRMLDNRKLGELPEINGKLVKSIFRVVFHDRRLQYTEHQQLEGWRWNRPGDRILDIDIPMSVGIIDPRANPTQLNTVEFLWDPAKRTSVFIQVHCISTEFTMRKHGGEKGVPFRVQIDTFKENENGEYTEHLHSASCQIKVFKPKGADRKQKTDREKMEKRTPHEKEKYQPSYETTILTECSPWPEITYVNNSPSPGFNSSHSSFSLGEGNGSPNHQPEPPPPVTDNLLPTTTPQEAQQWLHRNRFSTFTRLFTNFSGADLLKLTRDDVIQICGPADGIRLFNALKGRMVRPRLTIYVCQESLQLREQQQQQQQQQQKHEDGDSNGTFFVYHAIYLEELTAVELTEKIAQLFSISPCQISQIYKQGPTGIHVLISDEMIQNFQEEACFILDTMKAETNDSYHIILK
inactive: vemurafenib 0.023 | [1] 0.049 | barasertib 0.007 | [2] -0.064 | volasertib -0.064 | [3] 0.045 | [4] -0.042 | [5] -0.083 | saracatinib 0.022 | sotrastaurin -0.006 | alvocidib 0.015 | Tubastatin A -0.215 | [6] 0.169 | defactinib 0.003 | [7] 0.009 | encorafenib 0.093 | [8] 0.044 | alisertib 0.019 | [9] -0.049 | gefitinib -0.033

UBL4A (UniProt P11441)
Chain of UniProt P11441 (P11441 whole entry, looked up): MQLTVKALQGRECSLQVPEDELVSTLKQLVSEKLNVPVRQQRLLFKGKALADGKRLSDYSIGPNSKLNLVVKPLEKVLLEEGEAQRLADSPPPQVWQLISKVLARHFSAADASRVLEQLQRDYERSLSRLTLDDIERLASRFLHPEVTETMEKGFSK
inactive: vemurafenib -0.032 | [1] -0.001 | barasertib 0.089 | [2] -0.081 | volasertib -0.02 | [3] 0.121 | [5] -0.094 | saracatinib 0.028 | sotrastaurin 0 | alvocidib 0.016 | Tubastatin A -0.039 | [6] -0.015 | defactinib 0.006 | [7] -0.008 | encorafenib 0.046 | [8] -0.043 | alisertib 0.018 | [9] -0.059 | gefitinib -0.033
active: [4] 0.33

TUBA1C (UniProt Q9BQE3)
Chain of UniProt Q9BQE3 (Q9BQE3 whole entry, looked up): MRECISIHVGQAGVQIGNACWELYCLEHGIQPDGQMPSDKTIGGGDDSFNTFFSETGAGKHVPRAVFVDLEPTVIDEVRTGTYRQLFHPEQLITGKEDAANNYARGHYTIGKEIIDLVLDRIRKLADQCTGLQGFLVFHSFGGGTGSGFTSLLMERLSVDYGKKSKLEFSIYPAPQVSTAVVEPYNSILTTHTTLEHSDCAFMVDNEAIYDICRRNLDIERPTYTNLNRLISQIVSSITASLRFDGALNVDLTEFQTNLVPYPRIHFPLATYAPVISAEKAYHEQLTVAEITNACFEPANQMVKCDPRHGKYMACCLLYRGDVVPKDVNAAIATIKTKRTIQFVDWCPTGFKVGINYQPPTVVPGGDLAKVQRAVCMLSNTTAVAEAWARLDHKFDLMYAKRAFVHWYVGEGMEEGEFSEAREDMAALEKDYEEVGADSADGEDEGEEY
inactive: vemurafenib 0.036 | [1] 0.026 | barasertib 0.013 | [2] 0.009 | volasertib -0.059 | [3] -0.029 | [4] -0.082 | [5] 0.022 | saracatinib 0.054 | sotrastaurin 0.044 | alvocidib 0 | Tubastatin A -0.001 | [6] 0.011 | defactinib 0.009 | [7] 0.06 | encorafenib -0.002 | [8] 0.023 | alisertib -0.012 | [9] 0.001 | gefitinib -0.042

TRAPPC12 (UniProt Q8WVT3)
Chain of UniProt Q8WVT3 (Q8WVT3 whole entry, looked up): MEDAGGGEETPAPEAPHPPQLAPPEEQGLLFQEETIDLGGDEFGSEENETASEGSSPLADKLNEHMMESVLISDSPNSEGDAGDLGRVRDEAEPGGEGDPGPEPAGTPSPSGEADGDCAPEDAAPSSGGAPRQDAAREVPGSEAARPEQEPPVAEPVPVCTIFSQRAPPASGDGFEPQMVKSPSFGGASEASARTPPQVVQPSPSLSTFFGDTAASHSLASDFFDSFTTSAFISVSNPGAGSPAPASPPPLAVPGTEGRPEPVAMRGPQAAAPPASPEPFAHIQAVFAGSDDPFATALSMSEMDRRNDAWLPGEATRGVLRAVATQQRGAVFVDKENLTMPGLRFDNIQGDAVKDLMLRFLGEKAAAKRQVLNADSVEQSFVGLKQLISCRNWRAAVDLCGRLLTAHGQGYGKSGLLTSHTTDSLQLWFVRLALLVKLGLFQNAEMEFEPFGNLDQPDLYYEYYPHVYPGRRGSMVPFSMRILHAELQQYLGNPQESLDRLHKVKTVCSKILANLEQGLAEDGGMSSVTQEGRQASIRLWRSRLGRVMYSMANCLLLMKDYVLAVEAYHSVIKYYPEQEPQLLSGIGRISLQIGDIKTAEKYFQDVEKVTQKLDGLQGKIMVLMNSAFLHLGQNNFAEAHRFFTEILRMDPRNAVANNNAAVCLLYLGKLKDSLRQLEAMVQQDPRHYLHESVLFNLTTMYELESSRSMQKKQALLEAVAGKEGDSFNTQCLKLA
inactive: vemurafenib 0.039 | [1] -0.001 | barasertib -0.007 | [2] 0.047 | volasertib -0.083 | [3] -0.03 | [4] -0.027 | [5] -0.009 | saracatinib 0.028 | sotrastaurin -0.003 | alvocidib -0.009 | Tubastatin A -0.079 | [6] 0.063 | defactinib 0.002 | [7] -0.039 | encorafenib 0.065 | [8] 0.057 | alisertib 0.034 | [9] 0.01 | gefitinib 0.022

TGFBRAP1 (UniProt Q8WUH2)
inactive: vemurafenib -0.031 | [1] 0.02 | barasertib 0.031 | [2] -0.069 | volasertib -0.062 | [3] 0.049 | [4] 0 | [5] -0.075 | saracatinib 0.005 | sotrastaurin -0.001 | alvocidib -0.026 | Tubastatin A -0.153 | [6] 0 | defactinib 0.005 | [7] -0.012 | encorafenib -0.015 | [8] -0.174 | alisertib 0.011 | [9] -0.025 | gefitinib -0.025

TRIM65 (UniProt Q6PJ69)
inactive: vemurafenib 0.025 | [1] 0.085 | barasertib 0.013 | [2] 0.026 | volasertib -0.076 | [3] 0 | [4] -0.056 | [5] 0.008 | saracatinib -0.022 | sotrastaurin 0.022 | alvocidib -0.11 | Tubastatin A 0.025 | [6] -0.044 | defactinib 0.024 | [7] -0.014 | encorafenib -0.002 | [8] 0.089 | alisertib -0.02 | [9] 0.023 | gefitinib 0.003

TECR (UniProt Q9NZ01)
inactive: vemurafenib -0.003 | [1] 0.054 | barasertib 0.082 | [2] -0.02 | volasertib 0.001 | [3] 0.032 | [4] 0.014 | [5] -0.247 | saracatinib 0.045 | sotrastaurin -0.034 | alvocidib 0.05 | Tubastatin A -0.015 | [6] -0.046 | defactinib 0.052 | [7] -0.008 | encorafenib 0.068 | [8] -0.104 | alisertib 0.053 | [9] 0.048 | gefitinib -0.008
